Compound activity: PubChem, The Scripps Research Institute Molecular Screening Center
PLCb3 inh – inhibitors of human phospholipase C beta3; Q01970; Purified PLC-beta3, fluorogenic substrate, fluorescence; inhibition, % at 12.2 µM; 370,000 tested, 0.18% active
MBD2 DNA inh – blocks human MBD2 binding to methylated DNA | Q9UBB5 | TR-FRET, MBD2 binding to methylated oligonucleotide | 370,000 tested, 0.31% active | inhibition, % at 4.4 µM; in the data active means inhibition above about 13%
Target sequence (Q9UBB5 whole entry, looked up): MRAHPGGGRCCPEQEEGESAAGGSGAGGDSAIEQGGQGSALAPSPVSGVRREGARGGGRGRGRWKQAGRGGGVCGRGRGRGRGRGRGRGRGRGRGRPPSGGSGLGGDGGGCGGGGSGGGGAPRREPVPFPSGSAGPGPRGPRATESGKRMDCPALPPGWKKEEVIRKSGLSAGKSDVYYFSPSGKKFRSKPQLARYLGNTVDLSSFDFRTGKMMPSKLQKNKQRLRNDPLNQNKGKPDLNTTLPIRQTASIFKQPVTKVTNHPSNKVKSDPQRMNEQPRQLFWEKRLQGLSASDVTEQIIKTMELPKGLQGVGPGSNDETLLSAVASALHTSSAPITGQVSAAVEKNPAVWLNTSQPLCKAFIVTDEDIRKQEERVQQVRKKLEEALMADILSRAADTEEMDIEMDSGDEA
LEDGF integ inh – blocks HIV-1 LEDGF/p75-dependent DNA integration; TR-FRET IN-LEDGF/p75 DNA integration, Eu/Cy5; inhibition, % at 3.7 µM; 370,000 tested, 0.64% active;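 active means inhibition above the screen-wide mean plus 3 SD, cut at about 13% in these data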;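 further: signal is the Cy5 over europium emission ratio at 671 and 618 nm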
PLCg1 inh – PLC-gamma1 (human) inhibition, primary screen; 370,000 tested, 0.84% active; purified PLC-gamma1, fluorogenic substrate, fluorescence; AID 720700; inhibition, % at 12.2 µM; in the data active means inhibition above about 9.5%
UHRF1 binding – human UHRF1 methylated DNA binding inhibitors. UHRF1 binding to methylated oligo, TR-FRET. inhibition, % at 4.4 µM. Q96T88. 370,000 tested, 0.75% active; in the data active means inhibition above about 21%;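 further: UHRF1 SRA domain binding a hemimethylated CpG hairpin DNA probe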
PLCgamma1 ctr – inhibits human PLC-gamma1 in PLC-beta3 counter-screen | shares compounds with PLCg1 inh | inhibition, % at 12.3 µM | purified PLC-gamma1, fluorogenic substrate, fluorescence | 3,300 tested, 3.1% active; in the data active means inhibition above about 9.5%
PLCb3 confirm – human PLC-beta3 inhibition, confirmation | shares compounds with PLCg1 inh | purified PLC-beta3, fluorogenic substrate fluorescence | 3,300 tested, 1% active | AID 743261 | inhibition, % at 12.3 µM
Of the large screens only hits and unclear results are named; the others gave an inactive call (follow-up assays come after a bar, where shown). Sampled rows, rich in hits. Any-hit rate of the full collection: about 2.4%. Unless noted, no stated cut-off is given here; in the data, active means inhibition above about 11%; inactive means the rest.

Cc1nc(SCC(=O)N2CCCc3ccccc32)c2oc3ccccc3c2n1	none
COc1ccc(S(=O)(=O)NC2CCN(C#N)CC2)cc1	none
COC(=O)C[C@H]1C[C@@H]2c3cc(NS(=O)(=O)c4ccc(OC)cc4)ccc3O[C@@H]2[C@H](CO)O1	none
CC1(C)O[C@@H]2[C@H](O1)[C@@H](CO)O[C@H]2n1cc(Br)c(=O)[nH]c1=O	PLCg1 inh 14 | PLCgamma1 ctr inactive | PLCb3 confirm inactive
Cc1cc(Cl)c(S(=O)(=O)N2CCCC2)cc1OCC(=O)NC1CCCCC1	PLCb3 inh 12 | PLCgamma1 ctr inactive | PLCb3 confirm inactive
COc1ccc(/C=N/Nc2ncnc(Cl)c2N)cc1OC	none
CCOC(=O)C(CCCOc1ccccc1C)C(=O)OCC	PLCg1 inh 12 | PLCgamma1 ctr inactive | PLCb3 confirm inactive
Cc1ccc(S(=O)(=O)CCc2nnc(NC(=O)C3CCCO3)s2)cc1 (stereo not drawn)	PLCg1 inh 9.6 | PLCgamma1 ctr inactive | PLCb3 confirm inactive
CCN(C(=O)CSc1nnc(NCc2ccccc2)s1)C1CCS(=O)(=O)C1 (stereo not drawn)	PLCg1 inh 12 | PLCgamma1 ctr inactive | PLCb3 confirm inactive
CSc1ccc(-c2csc(N3CCC(C(N)=O)CC3)n2)cc1	none
Cc1ccc(NC(=O)CSc2nnc(-c3ccc(S(=O)(=O)N4CCCC4)cc3)o2)cc1C	PLCg1 inh 12 | PLCgamma1 ctr inactive | PLCb3 confirm inactive
CC(C)C(c1nnnn1Cc1ccco1)N1CCN(c2cccc(Cl)c2)CC1 (stereo not drawn)	PLCg1 inh 12 | PLCgamma1 ctr inactive | PLCb3 confirm inactive
CC(C)[C@H]1Cn2nnc(-c3ccccc3)c2Cn2c3ccccc3c(=O)n21	none
CC1CCCC(C)N1C(=O)COC(=O)COc1ccc(C#N)cc1 (stereo not drawn)	PLCg1 inh 11 | PLCgamma1 ctr inactive | PLCb3 confirm inactive
Cc1ccc(/C=C2\CCC(C3CCCC3)C2=O)cc1 (stereo not drawn)	none
O=C(CN1CCc2onc(-c3cccc(-n4cc(CO)nn4)c3)c2C1=O)N1CCOCC1	none
Cc1nonc1NC(=O)c1oc2ccc(F)cc2c1C	none
O=C(NCCc1ccccn1)c1ccc2c(c1)ncn2C1CCCCC1	none
Cc1ccc(NC(=O)C2C3CC4OC(=O)C2C4C3)cc1Cl (stereo not drawn)	PLCg1 inh 9.6 | PLCgamma1 ctr inactive | PLCb3 confirm inactive
CCOc1ccc(NC(=O)C2CCCN2S(=O)(=O)c2ccc(OCC)cc2)cc1 (stereo not drawn)	PLCg1 inh 12.3 | PLCgamma1 ctr inactive | PLCb3 confirm inactive
Cc1cc(-c2n[nH]c(=S)n2N=Cc2c3ccccc3cc3ccccc23)n[nH]1	none
S=C(Nc1ccccc1Cl)OCCN1CCCC12CCC(c1ccccc1)CC2 (stereo not drawn)	none
FC(F)(F)c1nc(Oc2ccccc2)c2ccccc2n1	PLCg1 inh 10 | PLCgamma1 ctr inactive | PLCb3 confirm inactive
CC1(C)CC(N2CCCC2)=CC(=[N+]2CCCCC2)C1	PLCg1 inh 12 | PLCgamma1 ctr inactive | PLCb3 confirm inactive
O=C(CCc1n[nH]c(=O)[nH]c1=O)N1CCOCC1	PLCb3 inh 11 | PLCgamma1 ctr inactive | PLCb3 confirm inactive
Cc1cc(N2CCCCC2)nc(SCc2ccc(C#N)cc2)n1	PLCg1 inh 11 | PLCgamma1 ctr inactive | PLCb3 confirm inactive
COc1ccc(OCc2nnc(SCC(=O)NC3CCCCC3)o2)cc1	none
COc1ccc(CC(=O)NNC(=O)CSc2nnc(Cc3ccc(OC)cc3)n2-c2ccccc2)cc1	none
COc1ccc(CN2CN3Cc4cc(F)ccc4C3CS2(=O)=O)cc1 (stereo not drawn)	none
COC(=O)[C@@]1(OC(C)=O)CC(OC(C)=O)[C@H](OC(C)=O)[C@H](OC(C)=O)C1Br (stereo partly drawn)	none
O=C(CCSc1ccccc1)N1CCN(C(=O)c2ccco2)CC1	PLCg1 inh 14 | PLCgamma1 ctr inactive | PLCb3 confirm inactive
O=C(NC(C(=O)c1ccccc1)n1cnccc1=O)c1ccccc1 (stereo not drawn)	PLCg1 inh 11 | PLCgamma1 ctr inactive | PLCb3 confirm inactive
Cc1ccc(S(=O)(=O)N2CCC(=O)N(C(COCc3cccc(Cl)c3)C(C)C)CC2)cc1 (stereo not drawn)	none
O=C(CCc1ccccc1)Nc1cccc(NC(=O)CCc2ccccc2)c1	none
O=[N+]([O-])c1ccc(O)c(C=Nc2cccc3ccccc23)c1	none
CC(C)C[C@H](NC(=O)c1[nH]cnc1C(=O)N[C@H](C)c1ccccc1)C(=O)OCc1ccccc1	PLCg1 inh 9.6 | PLCgamma1 ctr inactive | PLCb3 confirm inactive
COC(=O)C1=C(C)NC(=O)NC1c1cc(Cl)ccc1OC (stereo not drawn)	none
COC[C@H]1CCCN1c1ccc2c(c1)O[C@H]1CCN(C1)S2(=O)=O	none
CC(C)CCN1CCC(CN2C(=S)NC[C@@H]2Cc2ccccc2)CC1	none
O=C(NC1CCCCC1)C(c1ccc2ncccc2c1)N(Cc1ccc2c(c1)OCO2)C(=O)c1cccs1 (stereo not drawn)	PLCg1 inh 9.6 | PLCgamma1 ctr inactive | PLCb3 confirm inactive
CC1=NN(c2ccccc2)C(=O)/C1=C\c1ccc(Br)s1	none
COc1ccc(C2=NOC(C(=O)Nc3cc(C)on3)C2)cc1 (stereo not drawn)	none
Cc1ccc(S(=O)(=O)NC(=O)NN2CC3CCCC3C2)cc1 (stereo not drawn)	none
O=C(CSc1n[nH]c(-c2ccccc2)n1)Nc1ccccc1O	PLCg1 inh 9.9 | PLCgamma1 ctr inactive | PLCb3 confirm inactive
COC(=O)c1cn(CC(=O)NCc2ccco2)c2ccccc12	PLCg1 inh 13 | PLCgamma1 ctr inactive | PLCb3 confirm inactive
Cc1ccc(C(NC(=O)c2ccccc2)C(Cl)Cl)cc1 (stereo not drawn)	PLCb3 inh 11 | PLCgamma1 ctr inactive | PLCb3 confirm inactive
C=CCNC(=O)N1CCCC(C(=O)c2cccc(OC(C)C)c2)C1 (stereo not drawn)	PLCg1 inh 11 | PLCgamma1 ctr inactive | PLCb3 confirm inactive
C=CCN1[C@H](CC(C)C)COc2cc(N3CCCC3)ccc2S1(=O)=O	none
COc1ccccc1CNC(=O)COC(=O)Cn1cnc2c1c(=O)n(C)c(=O)n2C	PLCb3 inh 11 | PLCgamma1 ctr inactive | PLCb3 confirm inactive
N=c1sccn1CC(=O)NCCc1ccc(Cl)cc1	PLCg1 inh 10 | PLCgamma1 ctr inactive | PLCb3 confirm inactive
COc1cc(C=NN=c2sc3ccccc3n2C)ccc1OCCO	none
COc1ccc(OC)c(NC(=O)COc2coc(CN3CCCc4ccccc43)cc2=O)c1	PLCg1 inh 17 | PLCgamma1 ctr inactive | PLCb3 confirm inactive
COc1cccc(SCc2noc(C(=O)NCCN(C)C)c2C(=O)NCCN(C)C)c1	PLCg1 inh 9.7 | PLCgamma1 ctr inactive | PLCb3 confirm inactive
